Hits are enriched below; roughly 3.6% of the tested compounds scored in any of these assays.
EBV LMP1 NFkB – EBV LMP1-driven NF-kappaB luciferase reporter inhibitors, primary screen, cell-based, luminescence, single point | inhibition, % at 12.5 µM | LMP1-induced NF-kappaB luciferase reporter cells | 350,000 tested, 0.69% active; in the data active means inhibition above about 41%;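 further: 0% = neutral control wells and 100% = reference inhibitor control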
LGR2 inh – inhibitors of bursicon-induced LGR2 CRE-luciferase signal, primary screen, cell-based, HEK293, CRE-luciferase reporter, bursicon stimulation; bursicon-stimulated, 4 h; inhibition, % at 9.99 µM; 380,000 tested, 0.35% active;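 active means drop in luminescence signal, shown as inhibition above about 50% in the replicate tests, limit read from the data, passing the limit was not always enough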;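 further: agonist challenge used bursicon conditioned medium at about half maximal strength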
HSF1 activator – HSF-1 activators, primary screen, NIH3T3-HGL cells, MG132 stress, luminescence, single point; NIH3T3-HGL HSF-1 luciferase reporter, 8 h; 100% = twice DMSO control signal; AID 504408, 2011; 300,000 tested, 1.7% active; activation, % at 9 µM;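 active means mean replicate activation of at least 50% with a set share of replicates each reaching 50%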;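 further: 0% = median of the neutral control wells and 100% = twice that signal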
TWEAK-Fn14 inh – inhibitors of TWEAK-Fn14 signaling, primary screen, luciferase reporter cells, uHTS; TWEAK-stimulated Fn14 reporter cells, luciferase luminescence, 8 h; inhibition, % at 10 µM; 360,000 tested, 2% active; AID 1159606, 2016; in the data active means inhibition above about 50%
HSF1 inh – HSF1 inhibitors in luciferase reporter cells, primary screen, cell-based, NIH3T3, luminescence | 300,000 tested, 0.77% active | NIH3T3-HGL HSE-luciferase, MG132-induced, luminescence 8 h; active compounds read low | activity change, negative = inhibition, % at 7.5 µM (by protocol);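 active means more than half of replicate wells show activity change below -50%, luminescence cut by over half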;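 further: luciferase reports HSF-1 transcriptional activity via heat shock element; 0% = median of DMSO wells and -100% = zero luminescence signal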
TROY NFkB inh – inhibitors of TROY-driven NF-kB signaling, primary screen, Q293 LMP1-TROYcd cells, NF-kB luciferase, uHTS. Q293 LMP1-TROYcd NF-kB luciferase reporter, 4 h. 360,000 tested, 0.98% active. inhibition, % at 10 µM;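 active means compounds whose plate-normalised and pattern-corrected inhibition of the luciferase reporter signal at the single screening dose is 50% or more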
An asterisk follows results filed as active; nt = not tested or not shown.

SMILES	EBV LMP1 NFkB	LGR2 inh	HSF1 activator	TWEAK-Fn14 inh	HSF1 inh	TROY NFkB inh
CCCN1C[C@@H](C)[C@@H](OC)CN(C)C(=O)c2cc(NC(=O)c3cccc(OC)c3)ccc2OC[C@H]1C	nt	-15	nt	nt	nt	nt
C[C@@H]1CCCCO[C@H](CN(C)C(=O)CCCN(C)C)[C@@H](C)CN([C@H](C)CO)C(=O)c2cc(NC(=O)Nc3cccc4ccccc34)ccc2O1	nt	-2	nt	nt	nt	nt
O=C(Cn1[nH]c(=O)c2ccccc2c1=O)Nc1cccc(S(=O)(=O)N2CCCCCC2)c1	7	15	5	51*	0	25
COc1cccc(S(=O)(=O)N(C)C[C@@H]2Oc3cc(C4=CCCC4)ccc3S(=O)(=O)N([C@H](C)CO)C[C@H]2C)c1	nt	15	nt	nt	nt	nt
N/C(=N\OC(=O)C(c1ccccc1)c1ccccc1)c1ccccn1	-8	nt	73*	-13	39	-52
C[C@@H]1CCCCO[C@H](CN(C)C(=O)Cc2ccccc2)[C@H](C)CN([C@@H](C)CO)C(=O)c2cc(NC(=O)NC3CCCCC3)ccc2O1	nt	-7	nt	nt	nt	nt
CCCNC(=O)N1[C@H](C#N)[C@H](c2ccc(C#Cc3ccc(F)cc3)cc2)[C@@H]1CO	nt	8	nt	nt	nt	nt
Cc1cc(C(=O)COC(=O)c2cccc(O)c2)c(C)n1C1CC1	35	73*	nt	54*	nt	-10
Cc1ccc(NC(=O)CSc2n[nH]c(-c3cccnc3)n2)c(Br)c1	-3	-8	5	2	3	13
O=C(/C=C/c1ccco1)Nc1ccc(N2CCCC2)cc1	-4	-9	64*	8	33	-1
O=C(/C=C/c1ccco1)Nc1ccc(Oc2ccc(Cl)cc2)cc1	-2	nt	25	51*	15	6
O=S(=O)(CCSc1nc2ccccc2s1)c1nc2ccccc2s1	6	nt	95*	83*	62	69*
O=C(Nc1nc2ccccc2s1)C1CCCO1 (configuration not stated)	-7	-9	20	15	17	-27
O=C(C(Br)=Cc1ccccc1)c1ccccc1	-28	32	nt	93*	nt	-2
S=C(Nc1ccc(-c2nc3ccccc3[nH]2)cc1)Nc1cccnc1	-17	-62	59*	9	21	-52
Cc1cccc(NC(=S)NNC(=O)c2sccc2C)c1	3	nt	57*	-33	29	-25
Cc1csc(NC(=O)Cc2ccc(F)cc2)n1	-18	-35	25	-8	1	-52
CC1=NN(c2nc(-c3ccc(C)cc3)cs2)C(=O)C1N=Nc1ccccc1O (configuration not stated)	-2	-7	-32	62*	-31	0
COc1ccc(NC(=O)Nc2cccc3c2O[C@@H](CN(C)C(=O)Nc2ccc4c(c2)OCO4)[C@@H](C)CN([C@H](C)CO)C3=O)cc1	nt	4	nt	nt	nt	nt
O=C(CSc1nnc(-c2ccc(F)cc2)c2ccccc12)Nc1ccccc1	-13	7	83*	13	54	0
C[C@H]1CN([C@@H](C)CO)C(=O)c2cccc(NS(C)(=O)=O)c2O[C@H]1CN(C)Cc1ccc2c(c1)OCO2	nt	-2	nt	nt	nt	nt
Cc1ccc2sc(NC(=O)CSc3nc(C)cc(C)c3C#N)nc2c1	-62	nt	-44	1	-20	-10
COc1ccc(CC(=O)Nc2ccc(-c3csc(C)n3)cc2)cc1	3	nt	40	-19	4	-9
Nn1c(SCc2nc3ccccc3[nH]2)nnc1-c1cccnc1	-3	nt	23	-11	5	-2
COc1ccc(CC(=O)OCC(=O)NCc2ccc(F)cc2)cc1	-6	-15	nt	-33	nt	-2
CCCOc1ccc(/C=N/Nc2ccccc2[N+](=O)[O-])c(O)c1	24	nt	-75	98*	-69*	91*
Cc1cc(-c2ccccc2)c2ccc(NC(=O)C(C)(C)C)nc2n1	-4	19	-70	-12	-62*	-12
